Assay outcomes from PubChem BioAssay.
Wnt act – activators of Wnt/beta-catenin signaling. activation, % at 9.35 µM. Wnt/beta-catenin reporter cell assay, activator, plate reader. 1.2% of 300,000 active; in the data active means activation above about 30%, passing the limit was not always enough;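 further: 0% = neutral control wells and 100% = positive control wells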
Dyrk1A ADPGlo – inhibitors of rat Dyrk1A kinase; Q63470; ADP-Glo luminescence, NFATc1 peptide; inhibition, % at 12.5 µM; 0.43% of 310,000 active; AID 504441;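 further: plate controls were vehicle with enzyme for no effect and no enzyme for full effect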
GSIS activator – primary screen for activators of insulin secretion dependent on glucose, INS-1E cells, GLuc reporter luminescence; INS-1E GLuc reporter insulin secretion, 2-3 h; activation, % at 16.6 µM; 0.61% of 370,000 active;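 active means lowest replicate activation of at least 40%, so every replicate reaches that level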;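 further: 0% = median of neutral control wells and 100% = median of IBMX positive control wells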
MITF act – MITF TRPM1 promoter activation in melanoma cells; SK-MEL-5 TRPM1-promoter luciferase, 24 h; % of positive control, neutral wells = 0; activation, % at 12.5 µM; 0.75% of 300,000 active; AID 588334;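 active means mean activation of at least 80% with every replicate also reaching 80%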;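 further: 0% = neutral control wells and 100% = parthenolide positive control wells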
miR-122 sensor – blocks miR-122 activity in Huh7 sensor cells. Huh7 miR-122 Renilla luciferase sensor, 48 h; neutral wells = 0, positive control = 100. activation (reporter increase), % at 12.5 µM. 0.3% of 340,000 active. AID 602342;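 active means mean replicate activation score at least 90 and every replicate individually at or above 90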;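 further: higher luciferase means less miR-122 activity so hits act as miR-122 inhibitors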
NSD2 HMT inh – blocks human histone methyltransferase NSD2; inhibition, % at 12.5 µM; NSD2 peptide methylation, AlphaScreen, 120 min; AID 743445; 0.54% of 310,000 active; O96028
Target sequence (O96028 whole entry, looked up): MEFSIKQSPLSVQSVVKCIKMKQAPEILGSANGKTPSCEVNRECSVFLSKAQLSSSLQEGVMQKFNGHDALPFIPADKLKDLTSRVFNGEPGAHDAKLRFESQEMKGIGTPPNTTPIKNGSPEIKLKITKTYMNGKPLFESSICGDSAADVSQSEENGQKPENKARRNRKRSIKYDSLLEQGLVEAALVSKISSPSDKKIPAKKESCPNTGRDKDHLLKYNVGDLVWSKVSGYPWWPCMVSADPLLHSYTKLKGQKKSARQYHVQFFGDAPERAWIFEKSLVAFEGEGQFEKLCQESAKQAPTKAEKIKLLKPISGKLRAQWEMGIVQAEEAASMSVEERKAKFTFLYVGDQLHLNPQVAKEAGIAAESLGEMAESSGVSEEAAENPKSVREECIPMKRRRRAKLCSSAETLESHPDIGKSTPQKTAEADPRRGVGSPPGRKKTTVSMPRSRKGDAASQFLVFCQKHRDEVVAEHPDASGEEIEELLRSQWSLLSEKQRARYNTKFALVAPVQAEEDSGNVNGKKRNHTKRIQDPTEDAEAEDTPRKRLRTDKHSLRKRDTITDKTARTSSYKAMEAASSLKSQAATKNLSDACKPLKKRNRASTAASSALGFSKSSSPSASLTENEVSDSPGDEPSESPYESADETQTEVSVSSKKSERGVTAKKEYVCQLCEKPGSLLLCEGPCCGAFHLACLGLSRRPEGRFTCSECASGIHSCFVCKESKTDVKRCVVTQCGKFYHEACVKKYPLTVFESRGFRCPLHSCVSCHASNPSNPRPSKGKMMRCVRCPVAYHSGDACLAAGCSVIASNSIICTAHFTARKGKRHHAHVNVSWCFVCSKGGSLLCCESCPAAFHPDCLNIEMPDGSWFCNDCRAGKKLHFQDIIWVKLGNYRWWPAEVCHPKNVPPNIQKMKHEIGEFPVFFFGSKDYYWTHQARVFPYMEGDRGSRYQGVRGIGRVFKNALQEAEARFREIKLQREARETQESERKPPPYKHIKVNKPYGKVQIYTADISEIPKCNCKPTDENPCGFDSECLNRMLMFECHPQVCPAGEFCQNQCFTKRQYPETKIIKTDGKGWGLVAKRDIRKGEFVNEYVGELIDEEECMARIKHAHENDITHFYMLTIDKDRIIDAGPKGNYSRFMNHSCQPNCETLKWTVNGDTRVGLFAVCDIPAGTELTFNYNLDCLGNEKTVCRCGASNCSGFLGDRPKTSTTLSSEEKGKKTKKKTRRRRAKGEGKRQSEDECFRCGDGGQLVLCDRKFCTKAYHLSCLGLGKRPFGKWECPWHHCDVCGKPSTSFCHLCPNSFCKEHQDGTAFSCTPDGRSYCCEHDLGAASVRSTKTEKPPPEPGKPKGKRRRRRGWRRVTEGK
The depositor's hits bear a star; . = no result given; + = active, no number; ! = not active in a repeat; [ ] = remark or other dose. Hits are enriched below; roughly 2.4% of the tested compounds scored in any of these assays. Unless noted, no stated cut-off is given here; in the data, active means inhibition above about 50%; inactive means the rest.

SMILES	Wnt act	Dyrk1A ADPGlo	GSIS activator	MITF act	miR-122 sensor	NSD2 HMT inh
COCc1nnc(NC(=O)C2CC(=O)N(c3ccc(C)c(Cl)c3)C2)s1 (stereo not drawn)	-0.8	-12.6	1.2	-8.6	.	-1.0
COc1ccc(NC(=O)C2=Cc3cccc(OC)c3OC2)cc1	44.3*	7.8	16.3	51.7	.	7.4
Cc1cccc(CS(=O)(=O)c2ncc(Cl)c(C(=O)Nc3c(C)cccc3C)n2)c1	-2.2	.	79.8*	-17.5	.	3.3
CC(C)(C)CC(=O)Nc1nnc(-c2cccs2)s1	51.5*	-1.7	.	43.7	-2.0	0.0
CCOc1ccc(C(=O)Nc2ccc3[nH]ncc3c2)cc1	54.6*	-1.7	.	55.5	9.9	-0.3
CCOCCCn1c(SCc2ccccc2)nnc1-c1ccncc1	1.4	2.7	78.3*	-3.8	.	-3.4
O=C(Nc1ccc(-c2cn3c(n2)SCC3)cc1)c1ccc2ccccc2n1	-1.9	.	-1.6	-12.5	.	-3.0
N#C/C(=C\c1cn(CCOc2ccccc2)c2ccccc12)C(=O)NCc1cccs1	.	-2.8	98.8*	-3.7	3.7	-2.1
COc1ccc(C2C3CCCCC3(O)CCN2C(=O)c2cccs2)cc1 (stereo not drawn)	0.2	-0.9	48.0*	7.1	.	-1.3
Cc1ccc(CONC(=O)c2cccc(C)c2)cc1	1.6	2.3	.	32.7	-0.1	2.1
COc1ccc(C2CC(=O)N(C)c3ccccc3S2)cc1OC (stereo not drawn)	53.6*	1.6	.	35.4	6.5	1.0
Cc1noc(C)c1-c1nc(CS(=O)(=O)c2ccc(Cl)cc2)no1	-1.6	6.5	3.6	9.9	.	20.0
CO[C@@H]1CN(C)C(=O)c2cc(NC(=O)NC3CCCC3)ccc2OC[C@@H](C)NC[C@@H]1C	.	.	-15.2	.	.	.
COC(=O)C[C@H]1CC[C@@H]2[C@H](COc3ccc(NS(=O)(=O)c4ccc(F)cc4)cc3C(=O)N2C)O1	.	.	-5.0	.	-10.0[16.7 µM]	.
C[C@@H]1CCCCO[C@@H](CN(C)C(=O)CCCN(C)C)[C@H](C)CN([C@@H](C)CO)C(=O)c2cc(NC(=O)NC3CCCCC3)ccc2O1	.	.	5.8	.	0.0[16.7 µM]	.
COc1ccc(-c2ccc(C3[C@@H]4CN(Cc5cccc(OC)c5)C[C@H]3N4)cc2)cc1 (stereo partly drawn)	.	.	51.0*!	.	.	.
COc1ccc(CCNC(=O)CSC(=O)c2ccccc2)cc1OC	-2.2	-1.7	46.0*	5.1	.	0.7
CCc1sc(C(=O)Nc2ccc3c(c2)OCO3)cc1C	42.5*	3.4	-6.8	124.2*	5.3	0.9
CC=Cc1ccc2n(c1=O)C[C@H]1[C@H](CO)[C@@H](C(=O)NCC)[C@@H]2N1C(=O)C1CC1 (mixture of isomers)	.	.	6.8	.	.	.
COc1ccc(NC(=O)C2=Cc3ccccc3OC2)cc1	13.3	-3.8	-7.3	13.3	16.4	-4.7
CCOC(=O)c1ccc(S(=O)(=O)NC2CCCCCCC2)n1C	-1.7	3.9	.	3.2	127.8*	-1.4
Cc1ccc2nc(-c3ccncc3)cc(C(=O)N3CCOCC3)c2c1	.	-2.8	.	-4.1	-1.5	-3.5
CCS(=O)(=O)N1CCc2nc(-c3ccccc3)sc2C1	38.9*	3.9	-5.5	121.3*	.	-0.8
Cc1ccc(-c2nnc(-c3ccccc3)o2)cc1Br	34.9*	2.3	4.3	34.1	-6.9	-1.8
COCCNC(=O)C[C@H]1CC[C@H]2[C@@H](COC[C@@H](O)CN2C(=O)Nc2ccccc2OC)O1	.	.	0.7	.	-3.7[16.7 µM]	.
SMILES	Wnt act	Dyrk1A ADPGlo	GSIS activator	MITF act	miR-122 sensor	NSD2 HMT inh
C[C@@H]1CCCCO[C@H](CN(C)CC2CC2)[C@H](C)CN([C@@H](C)CO)C(=O)c2cc(NS(=O)(=O)c3cccs3)ccc2O1	.	.	-0.5	.	.	.
Nc1nc(SCc2ccccc2)sc1C(=O)N1CCCCC1	42.8*	.	.	.	-5.2	-0.7
O=C(c1ccccn1)N1CC2(C1)[C@@H](c1ccccc1)[C@@H](CO)N2C(=O)CC1CC1	.	.	5.2	.	.	.
C[C@@H]1CCCCO[C@H](CN(C)S(=O)(=O)c2ccc(F)cc2)[C@@H](C)CN([C@@H](C)CO)C(=O)c2cc(NC(=O)c3ccccc3)ccc2O1	.	.	-13.7	.	-1.5[16.7 µM]	.
Clc1ccc(-c2cc(CSc3cccc(Cl)c3)on2)cc1	1.1	-3.9	.	14.7	-4.1	9.1
OCCCNc1ncnc2scc(-c3ccc(Cl)cc3)c12	-4.2	30.9	89.8*	2.0	.	-1.0
COc1ccc(C2CC(c3ccc(OC)c(OC)c3)=NN2S(C)(=O)=O)cc1 (stereo not drawn)	45.1*	-4.3	15.3	87.4*	-13.5	-16.8
O=C(NC(=S)Nc1ccccc1Br)c1ccc2c(c1)OCO2	2.3	.	38.5	110.0*	1.8	-3.6
Nc1c2ccccc2nc2ccccc12	69.3*!	5.8	-6.3	-83.1	-22.4	37.2
Cc1ccc(C(=O)NCCSc2ccccc2)cc1S(=O)(=O)Nc1ccccc1	.	5.4	-25.4	-0.7	94.4*	1.7
Cc1cccc(OCC(=O)Nc2ccc(NC(=O)c3ccco3)cc2)c1	2.0	14.1	74.9*	15.4	.	-1.1
COCC(=O)N(C)C[C@@H]1Oc2ncc(C#Cc3cccnc3)cc2C(=O)N([C@H](C)CO)C[C@H]1C	.	.	3.7	.	112.7*[16.7 µM]	.
O=C(c1cccnc1)N1C[C@@H]2[C@H](c3ccccc31)[C@@H](CO)N2CC1CCCCC1	.	.	10.4	.	-10.5[16.7 µM]	.
COc1ccc(NC(=O)c2ccc(-c3ccccc3Cl)o2)cc1	24.0	8.2	-0.2	115.8*	-5.7	.
COc1ccc(S(=O)(=O)N[C@@H]2CC[C@@H](CC(=O)NCCc3ccccc3)O[C@H]2CO)cc1	.	.	4.6	.	.	.
COc1cc(S(=O)(=O)NC2CCCCC2)c(C)cc1C	0.2	0.4	-2.7	3.9	163.1*	-1.9
Cc1ccc(N2CC(C(=O)Nc3nccs3)CC2=O)cc1Cl (stereo not drawn)	.	-1.3	-3.4	15.1	95.9*	-5.0
O=C(C[C@H]1CC[C@@H]2[C@H](COC[C@@H](O)CN2CCC(F)(F)F)O1)NCc1ccc2c(c1)OCO2	.	.	-2.9	.	-3.7[16.7 µM]	.
O=C1ON=C(c2ccccc2)/C1=C\c1ccco1	-1.3	8.2	.	.	-2.3	13.7
Cc1ccc(/C=C/C(=O)Nc2cc(C)on2)cc1	34.8*	-7.7	.	74.7	-4.0	-1.1
CCC(=O)N[C@@H]1C=C[C@H](CC(=O)NCc2ccccc2F)O[C@@H]1CO	.	.	-2.3	.	-3.2[16.7 µM]	.
Cc1cc(-n2c(C)cc(C(=O)CSc3ccccn3)c2C)no1	21.0	-3.6	-23.6	107.2*	.	0.8
CC(=O)c1cnc(Nc2cccc(C)c2)s1	-1.7	3.0	-6.9	92.4*	.	-3.1
